Results from PubChem BioAssay AID1159580 (chemical genetic matrix, 2015).
In all, about 5,500 compounds went through this assay and about 2,000 (36%) were called active. Roughly 18% stayed inconclusive and do not appear here. No stated cut-off is given here; in the data, active means normalized growth mostly below about 0.91 (no sharp cut-off); inconclusive means no clear call, values can overlap the other calls; inactive means mostly above about 0.92. Some of the results follow.

Test: chemical genetic growth profiling, strain panel (AID 1159580);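 further: tested at 20 µM; growth read once vehicle control cultures reached saturation at 30 °C; 1 = growth at the plate median or of vehicle wells; lower values mean less growth of the strain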
Conditions: growth OD

Measured: normalized growth

NCCCC[C@H](N[C@@H](CCc1ccccc1)C(=O)O)C(=O)N1CCC[C@H]1C(=O)O
inactive: S. cerevisiae deletion strains, locus YKL009W, strain mrt4, active compounds read low 0.973 | S. cerevisiae deletion strains, locus YKL068W, active compounds read low 0.99 | S. cerevisiae deletion strains, locus YKL085W, strain MDH1 (second series), active compounds read low 0.993 | S. cerevisiae deletion strains, locus YKL085W, strain MDH1, active compounds read low 0.993 | S. cerevisiae deletion strains, locus YKL160W, strain elf1, active compounds read low 0.999 | S. cerevisiae deletion strains, locus YKL190W, strain CNB1, active compounds read low 0.981 | S. cerevisiae deletion strains, locus YKR001C, strain vps1, active compounds read low 1.01 | S. cerevisiae deletion strains, locus YKR026C, strain gcn3, active compounds read low 1.04 | S. cerevisiae deletion strains, locus YKR091W, strain srl3, active compounds read low 1.01 | S. cerevisiae deletion strains, locus YLL001W, strain dnm1, active compounds read low 1 | S. cerevisiae deletion strains, locus YLL026W, active compounds read low 0.994 | S. cerevisiae deletion strains, locus YLL041C, strain sdh2, active compounds read low 0.97 | S. cerevisiae deletion strains, locus YLR027C, strain aat2, active compounds read low 0.998 | S. cerevisiae deletion strains, locus YLR039C, strain RIC1, active compounds read low 0.985 | S. cerevisiae deletion strains, locus YLR058C, strain SHM2, active compounds read low 0.984 | S. cerevisiae deletion strains, locus YLR102C, strain apc9, active compounds read low 0.996 | S. cerevisiae deletion strains, locus YLR113W, strain HOG1, active compounds read low 1.01 | S. cerevisiae deletion strains, locus YLR221C, strain rsa3, active compounds read low 0.981 | S. cerevisiae deletion strains, locus YLR258W, strain gsy2, active compounds read low 1.01 | S. cerevisiae deletion strains, locus YLR262C, strain YPT6 (second series), active compounds read low 1.01 | S. cerevisiae deletion strains, locus YLR262C, strain YPT6, active compounds read low 0.94 | S. cerevisiae deletion strains, locus YLR268W, strain sec22, active compounds read low 1 | S. cerevisiae deletion strains, locus YLR320W, strain mms22, active compounds read low 1.03 | S. cerevisiae deletion strains, locus YLR330W, strain CHS5, active compounds read low 0.994 | S. cerevisiae deletion strains, locus YLR342W, strain FKS1 (second series), active compounds read low 1.05 | S. cerevisiae deletion strains, locus YLR342W, strain FKS1, active compounds read low 1 | S. cerevisiae deletion strains, locus YLR357W, strain rsc2, active compounds read low 1.04 | S. cerevisiae deletion strains, locus YLR370C, strain arc18, active compounds read low 0.971 | S. cerevisiae deletion strains, locus YLR371W, strain rom2, active compounds read low 1 | S. cerevisiae deletion strains, locus YLR384C, strain iki3, active compounds read low 0.978 | S. cerevisiae deletion strains, locus YLR418C, strain cdc73, active compounds read low 1 | S. cerevisiae deletion strains, locus YML016C, strain PPZ1, active compounds read low 0.992 | S. cerevisiae deletion strains, locus YML032C, strain rad52, active compounds read low 0.999 | S. cerevisiae deletion strains, locus YML120C, strain ndi1, active compounds read low 0.976 | S. cerevisiae deletion strains, locus YML124C, strain tub3, active compounds read low 0.995 | S. cerevisiae deletion strains, locus YMR058W, strain fet3, active compounds read low 1.02 | S. cerevisiae deletion strains, locus YMR078C, strain ctf18, active compounds read low 0.998 | S. cerevisiae deletion strains, locus YMR125W, strain sto1, active compounds read low 1.04 | S. cerevisiae deletion strains, locus YMR129W, active compounds read low 0.964 | S. cerevisiae deletion strains, locus YMR205C, strain PFK2, active compounds read low 0.984 | S. cerevisiae deletion strains, locus YMR223W, strain ubp8, active compounds read low 0.983 | S. cerevisiae deletion strains, locus YMR231W, strain pep5, active compounds read low 1.02 | S. cerevisiae deletion strains, locus YMR307W, strain GAS1, active compounds read low 1.05 | S. cerevisiae deletion strains, locus YNL067W, strain RPL9B, active compounds read low 0.964 | S. cerevisiae deletion strains, locus YNL071W, strain lat1, active compounds read low 1.02 | S. cerevisiae deletion strains, locus YNL128W, strain TEP1, active compounds read low 0.989 | S. cerevisiae deletion strains, locus YNL153C, strain GIM3, active compounds read low 0.955 | S. cerevisiae deletion strains, locus YNL183C, strain NPR1, active compounds read low 0.96 | S. cerevisiae deletion strains, locus YNL209W, strain ssb2, active compounds read low 1.01 | S. cerevisiae deletion strains, locus YNL233W, strain BNI4, active compounds read low 0.975 | S. cerevisiae deletion strains, locus YNL248C, strain rpa49, active compounds read low 1.01 | S. cerevisiae deletion strains, locus YNL250W, strain rad50, active compounds read low 0.982 | S. cerevisiae deletion strains, locus YNL271C, strain bni1, active compounds read low 0.997 | S. cerevisiae deletion strains, locus YNL298W, strain CLA4, active compounds read low 0.993 | S. cerevisiae deletion strains, locus YNL307C, strain MCK1, active compounds read low 1.01 | S. cerevisiae deletion strains, locus YNL322C, strain KRE1 (second series), active compounds read low 1.02 | S. cerevisiae deletion strains, locus YNL322C, strain KRE1, active compounds read low 0.993 | S. cerevisiae deletion strains, locus YNR049C, strain mso1, active compounds read low 0.964 | S. cerevisiae deletion strains, locus YNR052C, strain pop2, active compounds read low 1.01 | S. cerevisiae deletion strains, locus YOL006C, strain TOP1, active compounds read low 0.922 | S. cerevisiae deletion strains, locus YOL012C, strain htz1 1.17 | S. cerevisiae deletion strains, locus YOL147C, strain pex11, active compounds read low 0.988 | S. cerevisiae deletion strains, locus YOR001W, strain rrp6, active compounds read low 0.967 | S. cerevisiae deletion strains, locus YOR061W, strain CKA2, active compounds read low 0.956 | S. cerevisiae deletion strains, locus YOR069W, strain VPS5, active compounds read low 0.998 | S. cerevisiae deletion strains, locus YOR070C, strain gyp1, active compounds read low 0.941 | S. cerevisiae deletion strains, locus YOR080W, strain dia2, active compounds read low 0.992 | S. cerevisiae deletion strains, locus YOR083W, strain WHI5, active compounds read low 1.01 | S. cerevisiae deletion strains, locus YOR106W, strain vam3, active compounds read low 1 | S. cerevisiae deletion strains, locus YOR136W, strain idh2, active compounds read low 0.994 | S. cerevisiae deletion strains, locus YOR144C, strain elg1, active compounds read low 0.998 | S. cerevisiae deletion strains, locus YOR184W, strain ser1, active compounds read low 1 | S. cerevisiae deletion strains, locus YOR231W, strain MKK1, active compounds read low 1.04 | S. cerevisiae deletion strains, locus YOR265W, strain rbl2, active compounds read low 0.987 | S. cerevisiae deletion strains, locus YOR270C, strain vph1, active compounds read low 1.04 | S. cerevisiae deletion strains, locus YOR290C, strain snf2, active compounds read low 1.02 | S. cerevisiae deletion strains, locus YOR316C, strain cot1, active compounds read low 1 | S. cerevisiae deletion strains, locus YPL051W, strain arl3, active compounds read low 1.01 | S. cerevisiae deletion strains, locus YPL078C, strain atp4, active compounds read low 1.02 | S. cerevisiae deletion strains, locus YPL106C, strain sse1, active compounds read low 0.949 | S. cerevisiae deletion strains, locus YPL240C, strain hsp82, active compounds read low 0.986 | S. cerevisiae deletion strains, locus YPL256C, strain CLN2, active compounds read low 1.02 | S. cerevisiae deletion strains, locus YPR119W, strain clb2, active compounds read low 0.994 | S. cerevisiae deletion strains, locus YPR141C, strain kar3, active compounds read low 0.985 | S. cerevisiae deletion strains, locus YPR163C, strain tif3, active compounds read low 0.988 | S. cerevisiae deletion strains, locus YPR167C, strain met16, active compounds read low 0.999 | S. cerevisiae deletion strains, strain wtn01, active compounds read low 0.998 | S. cerevisiae strains, strain wild type, active compounds read low 0.982
